Experimental data: PubChem BioAssay (EPA / NIEHS)
Values joined by “and” are separate entries in the source; they are usually repeats but may differ in a detail not shown here. Equal entries are not always repeated. More than one record can exist for a structure, and the calls need not agree. Active and inactive are the calls of the source. How the source made its calls: active means hit-call score of the fitted dose curve at least 0.9, where 1 is the maximum; inactive means score below 0.9.

What was measured:
[1] = ATG_CRE_CIS: Attagene CIS-FACTORIAL HepG2 Assay for human cAMP Responsive Element (CRE) binding protein 3 (AID 2282926); settings: HepG2 CRE cis-reporter, Attagene multiplexed mRNA; actives raise or lower the signal
Outline: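 Human liver HepG2, transient MRTU transfection, 24 h compound exposure. Total RNA → oligo(dT) RT → PCR → 6-FAM primer extension → HpaI cut → CE. Activity called both directions vs DMSO.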

[2] = biological target: CCAAT/enhancer-binding protein beta (Homo sapiens) (UniProt P17676); assay: ATG_C_EBP_CIS: Attagene CIS-FACTORIAL HepG2 Assay for human CCAAT/Enhancer Binding Protein (C/EBP) beta (AID 2282927); settings: HepG2 Attagene cis-factorial transcription factor reporter; actives raise or lower the signal
Outline: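 HepG2, transient MRTU transfection, 24 h treatment. RT-PCR plus CE fluorescence; DMSO negative control, bidirectional fit.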

[3] = ATG_CMV_CIS: Attagene CIS-FACTORIAL HepG2 Assay for human CMV (Internal Marker) (AID 2282928); settings: HepG2 CMV promoter reporter, transcription factor profiling; actives raise or lower the signal;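 further: endpoint acts as a background internal control marker rather than a target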
Outline: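 Endogenous transcription factor activity read in HepG2 via transfected cis-promoter reporter units. After 24 h dosing, reporter mRNA measured by RT-PCR/capillary electrophoresis; gain or loss of signal fit relative to DMSO.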

[4] = ATG_DR4_LXR_CIS: Attagene CIS-FACTORIAL HepG2 Assay for human Liver X Receptor (LXR), DR4 submotif (AID 2282929); settings: HepG2 Attagene DR4 cis-reporter, mRNA transcription; actives raise or lower the signal
Outline: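 HepG2, transient MRTU transfection, cis-element (DR4) promoter; 24 h compound exposure; total RNA → oligo(dT) RT → PCR → 6-FAM primer extension → HpaI cut → CE. Gain/loss vs DMSO, bidirectional fit.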

[5] = biological target: Aryl hydrocarbon receptor (Homo sapiens) (UniProt P35869); assay: ATG_Ahr_CIS: Attagene CIS-FACTORIAL HepG2 Assay for human Aryl Hydrocarbon Receptor (Ahr) (AID 2282930); settings: HepG2 AhR cis-factorial reporter transcription; actives raise or lower the signal
Outline: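 Endogenous factor activity is tracked through cis-promoter reporter units transfected into HepG2 cells. Transcript levels at 24 h are read by fluorescent RT-PCR and capillary electrophoresis, with activity in either direction scored relative to DMSO.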

[6] = ATG_AP_1_CIS: Attagene CIS-FACTORIAL HepG2 Assay for human Activator Protein 1 (AP-1) (AID 2282931); settings: HepG2 Attagene cis-factorial AP-1 reporter mRNA; actives raise or lower the signal
Outline: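 Transient MRTU transfection of HepG2 → 24 h chemical treatment → RNA isolation, RT-PCR, 6-FAM labelling, HpaI digest → capillary electrophoresis. Fit: bidirectional, DMSO negative control.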

[7] = ATG_AP_2_CIS: Attagene CIS-FACTORIAL HepG2 Assay for human Activator Protein 2 (AP-2) (AID 2282932); settings: HepG2 AP-2 cis-reporter, Attagene transcription factor profiling; actives raise or lower the signal
Outline: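 Multiplexed mRNA reporter assay in HepG2: cis-regulated units report endogenous factor activity after 24 h treatment. Fluorescence from capillary electrophoresis of RT-PCR products gives the signal, with DMSO as baseline.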

[8] = ATG_BRE_CIS: Attagene CIS-FACTORIAL HepG2 Assay for human Bone Morphogenetic Protein (BMP) Response Element (BRE) (AID 2282933); settings: HepG2 BMP response element reporter, Attagene transcription factor profiling; actives raise or lower the signal
Outline: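 A HepG2 multiplex reporter system measured inducible reporter mRNA 24 h post-dosing. Detection: RT-PCR, 6-FAM primer extension, HpaI digestion, capillary electrophoresis. Activity fitted bidirectionally relative to DMSO.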

[9] = biological target: Transcription factor E2F1 (Homo sapiens) (UniProt Q01094); assay: ATG_E2F_CIS: Attagene CIS-FACTORIAL HepG2 Assay for human E2F Transcription Factor 1 (AID 2282935); settings: HepG2 Attagene cis-reporter, E2F reporter RNA transcripts; actives raise or lower the signal
Outline: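 Measures reporter transcript levels via RT-PCR with capillary electrophoresis detection in HepG2 cells harboring cis-regulated reporter units; 24 h post-dose; bidirectional curve fitting with DMSO as baseline.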

[10] = ATG_E_Box_CIS: Attagene CIS-FACTORIAL HepG2 Assay for human Enhancer Box (E-box) (AID 2282936); settings: HepG2 E-box cis-reporter transcription, actives raise or lower the signal
Outline: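 First, HepG2 cells receive multiple cis-regulated reporter constructs by transient transfection. Next, chemicals are applied for 24 h. Finally, reporter mRNA is quantified via RT-PCR and capillary electrophoresis, with DMSO as baseline.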

[11] = ATG_M_61_CIS: Attagene CIS-FACTORIAL HepG2 Assay for M61 Transcription Factor (Internal Marker) (AID 2282937); settings: HepG2 Attagene CIS-FACTORIAL M61 internal marker reporter; actives raise or lower the signal
Outline: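 Human liver HepG2, transient MRTU transfection (cis promoter elements), 24 h compound. Total RNA → oligo(dT) RT → PCR → FAM label → HpaI → CE. Internal background marker; bidirectional fitting, DMSO = baseline.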

[12] = ATG_EGR_CIS: Attagene CIS-FACTORIAL HepG2 Assay for human Early Growth Response 1 (EGR1) (AID 2282938); settings: HepG2 Attagene CIS-FACTORIAL EGR reporter mRNA; actives raise or lower the signal
Outline: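 Transient transfection of human HepG2 with multiple cis-regulated reporter units, chemical exposure 24 h, total RNA isolated. Reverse transcription, PCR, fluorescent labelling and capillary electrophoresis quantify reporter transcripts; activity fitted bidirectionally against DMSO.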

[13] = ATG_ERE_CIS: Attagene CIS-FACTORIAL HepG2 Assay for Estrogen Response Element (ERE) (AID 2282940); settings: HepG2 ERE cis-reporter, Attagene RNA transcript; actives raise or lower the signal
Outline: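 Human liver cells (HepG2) bearing transiently transfected, promoter-regulated reporter units were exposed 24 h. Reporter mRNA induction was detected by capillary electrophoresis of labelled RT-PCR products and fitted bidirectionally to DMSO.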

[14] = ATG_Ets_CIS: Attagene CIS-FACTORIAL HepG2 Assay for human Erythroblast Transformation Specific (ETS) (AID 2282941); settings: HepG2 ETS cis-reporter transcription, actives raise or lower the signal
Outline: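 Steps: transfect HepG2 with multiple reporter units; treat compound 24 h; isolate RNA, DNase-treat, reverse-transcribe; PCR-amplify, label with 6-FAM, digest with HpaI; separate by capillary electrophoresis. Activity fitted both directions versus DMSO.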

[15] = biological target: Hepatocyte nuclear factor 3-beta (Homo sapiens) (UniProt Q9Y261); assay: ATG_FoxA2_CIS: Attagene CIS-FACTORIAL HepG2 Assay for human Forkhead box A2 (FOXA2) (AID 2282942); settings: HepG2 cis-reporter transcription factor activity, 24 h; actives raise or lower the signal
Outline: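 Transient MRTU transfection of HepG2 liver cells; 24 h treatment; total RNA → oligo(dT) RT → PCR → FAM primer extension → HpaI cut → CE. Bidirectional fit vs DMSO.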

[16] = ATG_FoxO_CIS: Attagene CIS-FACTORIAL HepG2 Assay for human Forkhead box O (FoxO) (AID 2282943); settings: HepG2 Attagene cis-reporter, FoxO element, mRNA; actives raise or lower the signal
Outline: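 Transfected HepG2 reporter cells exposed to test chemical for 24 h; reporter RNA measured by reverse transcription, PCR and fluorescent capillary electrophoresis; curves fitted for increases and decreases against DMSO.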

[17] = ATG_GATA_CIS: Attagene CIS-FACTORIAL HepG2 Assay for human GATA Binding Protein (AID 2282944); settings: HepG2 GATA cis-element reporter, Attagene multiplex mRNA; actives raise or lower the signal
Outline: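 Transfected cis-reporter HepG2 cells were treated with chemicals for 24 hours. Total RNA was then converted to cDNA, amplified with reporter-specific primers and analysed by fluorescent capillary electrophoresis, using DMSO-treated wells as baseline.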

[18] = ATG_GLI_CIS: Attagene CIS-FACTORIAL HepG2 Assay for human Zinc Finger Protein GLI1 (AID 2282945); settings: HepG2, Attagene cis-factorial reporter mRNA, GLI element; actives raise or lower the signal
Outline: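 Transiently transfected HepG2 cells report endogenous transcription factor activity via cis-element-driven reporter units. After 24 h compound exposure, reporter mRNA was measured by RT-PCR with capillary electrophoresis; bidirectional fitting against DMSO baseline.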

[19] = biological target: Retinoic acid receptor alpha (Homo sapiens) (UniProt P10276); assay: ATG_DR5_RAR_CIS: Attagene CIS-FACTORIAL HepG2 Assay for human Retinoic Acid Receptor Alpha (RARE), DR5 submotif (AID 2282934); settings: HepG2 Attagene cis-factorial RARE DR5 reporter, mRNA; actives raise or lower the signal;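 on AC50: reporter responds to endogenous RAR alpha beta and gamma in HepG2 not RARA alone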
Outline: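 After 24 h of chemical exposure, transiently transfected HepG2 cells were lysed for total RNA; the DR5-regulated reporter transcript was quantified via RT-PCR and capillary electrophoresis, with activity fitted bidirectionally against DMSO.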

[20] = ATG_M_19_CIS: Attagene CIS-FACTORIAL HepG2 Assay for M19 Transcription Factor (Internal Marker) (AID 2282939); settings: HepG2 Attagene CIS-FACTORIAL M19 internal marker reporter; actives raise or lower the signal
Outline: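 Chemical-treated HepG2 (24 h) with MRTU constructs; reporter transcripts detected by fluorescent RT-PCR fragment analysis on capillary electrophoresis. Internal background marker, DMSO as baseline.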

Measured: AC50

Sequence of Hepatocyte nuclear factor 3-beta (Homo sapiens) (Q9Y261 whole entry, looked up): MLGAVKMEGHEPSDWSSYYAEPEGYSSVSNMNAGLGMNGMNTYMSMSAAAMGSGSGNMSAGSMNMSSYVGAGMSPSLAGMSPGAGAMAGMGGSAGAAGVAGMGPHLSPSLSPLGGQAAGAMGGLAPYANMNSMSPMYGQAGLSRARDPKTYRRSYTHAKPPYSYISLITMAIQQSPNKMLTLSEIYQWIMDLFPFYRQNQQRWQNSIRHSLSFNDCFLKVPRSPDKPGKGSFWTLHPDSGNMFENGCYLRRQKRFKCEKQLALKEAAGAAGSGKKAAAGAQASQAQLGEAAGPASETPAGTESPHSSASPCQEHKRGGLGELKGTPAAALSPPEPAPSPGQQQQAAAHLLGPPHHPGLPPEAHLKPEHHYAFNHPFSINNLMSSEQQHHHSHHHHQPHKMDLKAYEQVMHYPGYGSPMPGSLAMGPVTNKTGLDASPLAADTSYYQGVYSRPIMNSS
Sequence of CCAAT/enhancer-binding protein beta (Homo sapiens) (P17676 whole entry, looked up): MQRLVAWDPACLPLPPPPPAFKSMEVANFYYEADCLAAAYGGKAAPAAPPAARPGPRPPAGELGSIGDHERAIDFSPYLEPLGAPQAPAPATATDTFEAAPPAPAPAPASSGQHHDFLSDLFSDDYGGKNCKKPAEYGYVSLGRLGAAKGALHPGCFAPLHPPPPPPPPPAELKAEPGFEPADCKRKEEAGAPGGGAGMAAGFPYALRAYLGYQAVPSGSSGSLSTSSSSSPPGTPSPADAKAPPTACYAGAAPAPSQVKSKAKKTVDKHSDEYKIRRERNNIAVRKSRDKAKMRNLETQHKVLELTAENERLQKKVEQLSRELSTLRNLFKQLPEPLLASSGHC
Sequence of Aryl hydrocarbon receptor (Homo sapiens) (P35869 whole entry, looked up): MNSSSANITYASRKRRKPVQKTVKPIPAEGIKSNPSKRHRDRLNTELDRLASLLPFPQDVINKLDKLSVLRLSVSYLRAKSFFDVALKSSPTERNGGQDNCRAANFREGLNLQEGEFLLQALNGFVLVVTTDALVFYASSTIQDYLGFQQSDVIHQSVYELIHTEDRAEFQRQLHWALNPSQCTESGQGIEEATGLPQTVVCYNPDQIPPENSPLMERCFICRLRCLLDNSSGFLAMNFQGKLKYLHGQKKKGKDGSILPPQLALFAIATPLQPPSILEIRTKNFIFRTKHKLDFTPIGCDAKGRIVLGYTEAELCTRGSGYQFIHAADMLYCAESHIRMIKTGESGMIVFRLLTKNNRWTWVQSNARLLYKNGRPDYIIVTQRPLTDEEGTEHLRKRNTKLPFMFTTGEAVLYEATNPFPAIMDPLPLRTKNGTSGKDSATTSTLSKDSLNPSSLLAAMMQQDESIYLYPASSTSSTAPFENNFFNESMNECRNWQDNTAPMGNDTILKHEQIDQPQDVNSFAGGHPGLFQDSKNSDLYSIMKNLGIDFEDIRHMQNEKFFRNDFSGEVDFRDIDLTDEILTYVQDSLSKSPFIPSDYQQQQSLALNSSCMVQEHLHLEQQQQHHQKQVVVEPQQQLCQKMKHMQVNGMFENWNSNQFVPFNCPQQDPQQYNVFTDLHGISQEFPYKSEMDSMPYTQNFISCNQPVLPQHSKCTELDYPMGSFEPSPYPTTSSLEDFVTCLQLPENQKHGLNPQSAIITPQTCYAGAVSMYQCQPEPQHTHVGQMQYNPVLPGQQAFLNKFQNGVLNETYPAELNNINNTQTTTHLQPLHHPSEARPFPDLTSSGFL
Sequence of Transcription factor E2F1 (Homo sapiens) (Q01094 whole entry, looked up): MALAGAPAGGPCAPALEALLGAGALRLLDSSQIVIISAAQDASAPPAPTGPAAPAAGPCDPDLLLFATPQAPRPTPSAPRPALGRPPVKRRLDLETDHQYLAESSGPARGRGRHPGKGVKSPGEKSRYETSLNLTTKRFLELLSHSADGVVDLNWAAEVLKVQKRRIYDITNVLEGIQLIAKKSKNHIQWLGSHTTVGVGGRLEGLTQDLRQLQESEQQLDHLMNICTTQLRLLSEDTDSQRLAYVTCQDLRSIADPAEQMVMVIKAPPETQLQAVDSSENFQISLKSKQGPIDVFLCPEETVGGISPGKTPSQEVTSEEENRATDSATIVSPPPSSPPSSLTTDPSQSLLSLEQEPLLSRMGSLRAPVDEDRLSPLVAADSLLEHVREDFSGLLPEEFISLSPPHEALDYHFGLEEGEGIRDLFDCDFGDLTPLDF
Sequence of Retinoic acid receptor alpha (Homo sapiens) (P10276 whole entry, looked up): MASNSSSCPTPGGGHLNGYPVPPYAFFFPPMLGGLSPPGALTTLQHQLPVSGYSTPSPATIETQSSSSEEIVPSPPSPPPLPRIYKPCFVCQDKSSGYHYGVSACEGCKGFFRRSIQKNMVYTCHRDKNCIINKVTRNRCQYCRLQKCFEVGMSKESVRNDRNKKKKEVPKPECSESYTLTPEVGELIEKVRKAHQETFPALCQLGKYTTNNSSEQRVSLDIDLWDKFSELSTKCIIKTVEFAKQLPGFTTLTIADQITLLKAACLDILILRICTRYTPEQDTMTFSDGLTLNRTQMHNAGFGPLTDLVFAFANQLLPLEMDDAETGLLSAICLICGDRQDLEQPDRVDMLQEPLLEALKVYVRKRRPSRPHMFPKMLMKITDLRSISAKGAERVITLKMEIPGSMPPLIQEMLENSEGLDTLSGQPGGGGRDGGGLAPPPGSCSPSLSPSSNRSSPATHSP

O=C(O)c1ccccc1-n1cc(C(=O)O)c(=O)c2cc(Nc3c(F)cc(F)cc3Cl)c(Cl)cc21
not listed: [19] | [20]
inactive: all other assays above

Cc1c2ccccc2c(C)c2c1ccc1ccccc12
active: [3] 33.1 µM | [4] 10.4 µM | [5] 3.38 µM | [6] 25.5 µM | [8] 14.6 µM | [10] 8.32 µM | [13] 3.55 µM
not listed: [1] | [19] | [20]
inactive: all other assays above

CCN(CC)C(=O)c1cc(S(=O)(=O)Cc2ccccc2)c(N2CCC(c3ccccc3)CC2)cc1N(CC)CCN(C)C
not listed: [1]
inactive: all other assays above

c1ccc2ccccc2c1
not listed: [1] | [19] | [20]
inactive: all other assays above

CC1(C)NC(=O)N(c2ccc([N+](=O)[O-])c(C(F)(F)F)c2)C1=O
active: [6] 39.2 µM
inactive: [2] | [3] | [4] | [5] | [6] | [7] | [8] | [9] | [10] | [11] | [12] | [14] | [15] | [16] | [17] | [18]

CCCCCCCCCCCCO
not listed: [1] | [19] | [20]
inactive: all other assays above

OCCO
not listed: [1] | [19] | [20]
inactive: all other assays above

CCCCCCCCCC(=O)O
not listed: [1] | [5] | [13] | [19] | [20]
inactive: all other assays above

CC(=O)N1CCN(c2ccc(OC[C@H]3CO[C@](Cn4ccnc4)(c4ccc(Cl)cc4Cl)O3)cc2)CC1
active: [3] 44.4 µM | [4] 43.9 µM | [5] 0.412 µM | [6] 43.5 µM | [8] 28.6 µM | [10] 54.6 µM | [12] 11.6 µM
not listed: [1]
inactive: all other assays above

c1ccc2n[nH]nc2c1
inactive: [2] | [3] | [4] | [5] | [6] | [7] | [8] | [9] | [10] | [11] | [12] | [14] | [15] | [16] | [17] | [18]
active: [5] 51.9 µM

CC(C)(C)c1csc(-c2cc3cc(OCc4ccccc4CC(=O)O)ccc3o2)n1
active: [3] 33.4 µM | [4] 4.56 µM | [6] 33.4 µM | [8] 57.6 µM | [12] 14.4 µM
not listed: [1] | [19] | [20]
inactive: all other assays above

CC1=CC(=O)/C(=C(/C)O)C(=O)O1
not listed: [1] | [5] | [19] | [20]
inactive: all other assays above

Cc1cn([C@H]2C[C@H](N=[N+]=[N-])[C@@H](CO)O2)c(=O)[nH]c1=O
active: [3] 27.4 µM
not listed: [1]
inactive: all other assays above

CC(C)(c1cc(Br)c(O)c(Br)c1)c1cc(Br)c(O)c(Br)c1
active: [3] 53.3 µM and 58.5 µM | [4] 12.5 µM and 13.9 µM | [6] 58.4 µM and 53.2 µM | [7] 55.8 µM | [8] 46.6 µM | [19] 25.6 µM and 14.2 µM | [12] 47.1 µM and 37.6 µM | [16] 58 µM | [17] 58.1 µM | [18] 49.8 µM and 50.8 µM
inactive: [2] | [7] | [8] | [9] | [10] | [11] | [14] | [15] | [16] | [17]
